Test results as given in the supplement of paper PMC12632987.

T1: USP38, Q8NB14
T1 chain: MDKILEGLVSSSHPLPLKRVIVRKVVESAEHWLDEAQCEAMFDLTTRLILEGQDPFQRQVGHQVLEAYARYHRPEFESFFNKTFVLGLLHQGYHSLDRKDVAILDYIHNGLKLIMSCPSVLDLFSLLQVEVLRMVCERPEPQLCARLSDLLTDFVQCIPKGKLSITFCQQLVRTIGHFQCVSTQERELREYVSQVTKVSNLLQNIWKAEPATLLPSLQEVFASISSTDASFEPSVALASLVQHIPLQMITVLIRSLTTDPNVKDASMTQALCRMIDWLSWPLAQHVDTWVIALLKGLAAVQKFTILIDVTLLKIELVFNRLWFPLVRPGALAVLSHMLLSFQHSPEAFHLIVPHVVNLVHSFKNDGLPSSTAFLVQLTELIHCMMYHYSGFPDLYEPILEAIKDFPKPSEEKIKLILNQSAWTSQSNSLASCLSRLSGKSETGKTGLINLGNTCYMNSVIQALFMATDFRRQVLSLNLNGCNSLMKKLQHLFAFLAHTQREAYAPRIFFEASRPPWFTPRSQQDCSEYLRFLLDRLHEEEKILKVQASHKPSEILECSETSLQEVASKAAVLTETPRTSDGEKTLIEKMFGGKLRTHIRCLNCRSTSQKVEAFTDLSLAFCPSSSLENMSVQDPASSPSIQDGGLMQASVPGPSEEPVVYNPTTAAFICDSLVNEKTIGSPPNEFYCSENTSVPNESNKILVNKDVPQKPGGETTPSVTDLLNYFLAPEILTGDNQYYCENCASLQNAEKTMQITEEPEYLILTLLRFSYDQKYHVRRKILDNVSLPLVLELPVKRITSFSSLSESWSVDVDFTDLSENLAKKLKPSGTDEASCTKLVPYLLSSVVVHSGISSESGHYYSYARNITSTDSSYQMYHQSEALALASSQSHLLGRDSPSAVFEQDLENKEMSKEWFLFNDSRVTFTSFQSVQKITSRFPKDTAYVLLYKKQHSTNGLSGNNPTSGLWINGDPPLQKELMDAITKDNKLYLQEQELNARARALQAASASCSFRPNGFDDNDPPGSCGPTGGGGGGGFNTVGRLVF

B1: usp_38_diff_out_1_153_28 (protein)
chain: SKLEELKKRVEEITKEAKELKKEAEKLIKSGKATLEKVEELADKLGKLSVELREIRSEAAEDEEYYKELKPLFKEAEKALNEAVDALEKAGRLVFEKMAE
B2: usp_38_diff_out_1_153_29 (protein)
chain: SELEELKARVEKITKEAEALKKEAEKLIADGTATREKVDALADKLGALAVELREIKSKAAESGEYYKKLKPLFDKAEAALNEAVDALNRAATLVFEREAA
B3: usp_38_diff_out_1_153_30 (protein)
chain: SELEELEKEIKKITEEAKKLKKEAEELIKSGKATREKVDKLADELGKLAVRLREIRSKAAESGDYYKKLKPLFKEAEKALNEAVDALEKAGRLVFEKEAE
B4: usp_38_diff_out_1_153_31 (protein)
chain: SELEELRERIERLTREARELEREARELIESGEATREKVDELADRLGRLAVELRELRSKAAESGEYYKELKPLFEEAEEALNRAVDALNEAGRLVFEREAE
B5: usp_38_diff_out_1_153_32 (protein)
chain: SELEELKKKVEEITKKAKELKKEAEKLIADGTATLEKVDALADELGALAVELREIRSKAAESGDYYKKLKPLFDEANAALNEAVDALNRAGTLVFEREAE
B6: usp_38_diff_out_1_153_33 (protein)
chain: SKLEELKARVEALTAEAKALEKEAKALIESGKATREKVDALADRLGALAVELRELRSEAAESGEYYKELKPLFDEANAALDAAVDALEKLGRLVFEKEAE
B7: usp_38_diff_out_1_153_34 (protein)
chain: SRLEELRKRVEEITKRAKELKKRAEELIESGEATLEKVDELADELGRLAVELREVRSEAAEDGDYYRELKPLFDEAEKALNEAVDALNEAGRLVFLKEAE
B8: usp_38_diff_out_1_153_35 (protein)
chain: SELDKLKAELADITAKANALKKEIEAAIKAGTMTREKVDAAWDELGALAKRLAEIRSKAAENPELYPKLKADIDAANAALDAAIDALNEAATKVFLKEAE
B9: usp_38_diff_out_1_153_36 (protein)
chain: SELDELKARLDAITAEANALKAEINAAIEAGTMTREQVDAAWDRLGALAKELAEIRAKAAEKPELYPQLKPAIDAATAALNAAIDALNEAARLVFLREAE
B10: usp_38_diff_out_1_162_37 (protein)
chain: RAEELLERLREHTERLRRLVEEAKRRLDTLSAEELRAMADELADAIAETDELIREARRLMVDLDPERREEARRAIEEARRAADEAVEVYEQLVLRSIELE
B11: usp_38_diff_out_1_162_38 (protein)
chain: ELEELLKEAEEAIERARELLERAEEAFAAGDLETAERLLREAADELGRAAQLLREARRLLRELPPEEREKYRERLEELERELDELIDRYTALATEVFLAR
B12: usp_38_diff_out_1_162_39 (protein)
chain: RLEELLEEARRAIEEARRLLEEAERAFKAGDLEEARRLLDRAADALGRAAQLLREARRLMRDLPPEEREKVREELDRLEEELDRLIDRYTELATRVFLAE
B13: usp_38_diff_out_1_162_40 (protein)
chain: ELEEVLREAREAIERARELLERAKEALEEGRLEEAERLLDEAADELGRAARLLREARRLLRELPPEEREKYREELEKLERELRELIDEYTELAREVFLRR
B14: usp_38_diff_out_1_162_41 (protein)
chain: DIEKVLEQAQKALEEAEKLLKEAEKALKEGDLEEAEKYIRKAWDKLGQLAQLLREARRLLRELSPEERKKYREQLDKLEAKADELIDRLVKLEKEVFLKK
B15: usp_38_diff_out_1_162_42 (protein)
chain: KLEELLEQAKRALAEAEELLERAEEALAAGRLEEARRYLDRAWDALGRLAQLLREARRLLRELSPEEREKARKQLKELEARADELIDRLVELEREVFLRE
B16: usp_38_diff_out_1_162_43 (protein)
chain: DVEKVLEQAKELLEKAEKKIKEAEKALKEGKLEEAEKYLDEAWELLGQLAKLLREARRLRRELDPERQAEVTKKLKELNEKANKLIDKLTKLEEEVFLKK
B17: usp_38_diff_out_1_162_44 (protein)
chain: AVEETLAQLEEALERAERLIEEAERALEEGDLERARELLDEAADTLGRAAQLLREARRLSRELSPEERARVRERLRELNERLDELIDRLTELEREVFLRE
B18: usp_38_diff_out_1_162_45 (protein)
chain: KVEEVLEEAERLLEEAEKLIEAAEKALAAGDLETARKYLDEAWDKLGELAKLLREARRLRRELSPERQEEVRKRLRELEERADELIDRLTELETEVFLRE
B19: usp_38_diff_out_1_162_46 (protein)
chain: EVEKLLEEAEKLLEEAKELIEKAKEAFKEGKLEEAEKYLDEAADKLGQLAKLLREARRLRRELSPERQEEVRKRLRELEERANELIDEYTELETEVFLAK
B20: usp_38_diff_out_1_162_48 (protein)
chain: EVEELLKKAKEKLKEAKELIKKAKEALKAGDLETAKKYLDKAWDLLGELAKLLREARRKMRELSPEERKKVRKELKKLEEEADKLIDELTKLETEVFLKE
B21: usp_38_diff_out_1_9_443 (protein)
chain: SVDDVIIEALEKALEDGLKELKELEKKAEKALKAGDKAQAEALLKRLIRNAEGLIAAAKDAIKLAKKAGLEERAKRLEEMLKEAEKLLEEAKKKLKELKA
B22: usp_38_diff_out_1_9_444 (protein)
chain: DVRREIAEALLEALERGLEELERLRARAEAALAAGDLARAEALLRRLVRNARGLEAAAEDLIEMAKEIGDEELARRAEEILERARRLREEAEARLAELAA
B23: usp_38_diff_out_20_123_446 (protein)
chain: MEEARERAERLLERARQLLENAKQILKFVKAGVLSKETIESNIKFIESQIEYLERERERLREEHPELEELLEEIDRVLEETREVLKEIKAAAAAREAAEA
B24: usp_38_diff_out_20_123_447 (protein)
chain: SEELRARAERLLRQAEQLLENAEQILKFVKAGVLSKETQKAHIEFIESQIETIRREIERLRAEDPSLAELLARIEEVLRKVEETLEEIKKAVEKREKEEA
B25: usp_38_diff_out_20_123_448 (protein)
chain: SEALRARAEELLRRAEQLLENAKQILKFVKAGVLSEETVESHIKMIESQIEYIRREIERLRAEDPSLAPLLEEVERVVREVEEVLEEIKKAVEERKKEKA
B26: usp_38_diff_out_20_123_449 (protein)
chain: SEELRERAERLLRDAERLLENAKQILKFVEAGVLSEETVEAHIEMIEAHIEYIEREIERLRREDPSLAPLLERVERVLEEVKEVLEKIKEAAEKRKEEEK
B27: usp_38_diff_out_20_123_450 (protein)
chain: SEELREEAEELLRRAEQLLENSEQILKFVKAGVLSEETIKSHIEMIESQIKYIEEKIERLRKEDPSLEPLLEEVEKIREEVKKTLEEIKKAAEERKKEEA
B28: usp_38_diff_out_20_123_451 (protein)
chain: SEELRKEAEELLKRAKQLLENAKQILKFVKAGVLSEETIEAHIKMIESQIKYIEEKIKELREKDPSLKPLLEEVEKVVKEVKETLKEIKEAAEKRRKEKA
B29: usp_38_diff_out_20_123_452 (protein)
chain: AAALRAEAEALLARAQQLLENAEQVLKFVKAGVLSEETVEEHIEMFEAHIEYLEAERARLAAEAPELAPLLAQIDEAIAKAKEVLEKIKEELEKRREEEE
B30: usp_38_diff_out_20_123_454 (protein)
chain: SEELRKEAEELLRRAEQLLENAEQILKFVKAGVLSLEKVEEHIKFIEEHIKYLEEKLKELKKKDKSLKELLEKIEELIKKTKEVLKEIKEAVEKRKKEAA
B31: usp_38_diff_out_20_123_455 (protein)
chain: SEELRERAERLLKRSKQLVENAKQILKFVKAGVLSEETVEEHIKFLEDLIKYFEEELERLKKEDPSLKELLEEVEAAIKEAKEVLKEIKEAAEKRKKEEE
B32: usp_38_diff_out_20_123_456 (protein)
chain: MEKAKEEAEKLLRRAKQLVENAEQVLKFVKAGVLSEEKAEEYIKSFEEHIKYIEKEVKKLKKEYPELKELLEEVEKEIKKAKKVLKELKEAVEKRKKEEE

Biological target: T1, USP38, Q8NB14
Experiment: median log2 fold change of GCK-ALFA target abundance (FLAG IP / Myc IP barcode read proportion) (log2 ratio); each designed protein is fused to an ALFA-tag nanobody in HEK293 cells to bring the named protein to FLAG-tagged glucokinase (GCK); Myc marks an untargeted standard; higher = target protein stabilised (more abundant)
Settings: target protein: 3xFLAG-MCP-GCK-ALFA reporter; HEK293 landing pad (RPLP)
Summary of the method: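 An ALFA-nanobody-fused binder library was recombined into HEK293 landing-pad cells and induced with 2 μg mL^−1 doxycycline. Cells were transfected with a plasmid expressing a FLAG-tagged target and a Myc-tagged standard. After 48 h, lysates underwent anti-FLAG and anti-Myc immunoprecipitation, and circular RNA barcodes were reverse transcribed, amplified and sequenced. Target abundance is the per-binder median log2 ratio of FLAG to Myc barcode read proportions. Barcodes needed ≥10^−7 proportion in both replicates, binders ≥3 barcodes per replicate, and a 10^−6 pseudocount was added; the two replicates were pooled.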

Row | Binder | median log2 fold change
1 | B1 | -0.31
2 | B2 | -0.161
3 | B3 | -0.0674
4 | B4 | 0.15
5 | B5 | -0.165
6 | B6 | 0.179
7 | B7 | 0.122
8 | B8 | 0.136
9 | B9 | 0.22
10 | B10 | 0.216
11 | B11 | 0.219
12 | B12 | 0.185
13 | B13 | -0.209
14 | B14 | -0.214
15 | B15 | -0.0981
16 | B16 | -1.34

Row | Binder | median log2 fold change
17 | B17 | 0.133
18 | B18 | -0.331
19 | B19 | -1.08
20 | B20 | -0.368
21 | B21 | 0.0775
22 | B22 | -0.00975
23 | B23 | 0.247
24 | B24 | 0.258
25 | B25 | 0.273
26 | B26 | 0.117
27 | B27 | 0.529
28 | B28 | 0.227
29 | B29 | 0.438
30 | B30 | 0.308
31 | B31 | 0.12
32 | B32 | 0.134
